{
  "source": "PubChem BioAssay (Tox21)",
  "note": "Results filed as inconclusive are left out. Entries that show only a call come without a potency. The source made the active and inactive calls. Calls follow the shape of the dose curve; as a rule, active = well fitted curve in the direction sought with a large enough effect in the repeat runs; inconclusive = weak or mixed curves; inactive = no such curve, though single readings can be large; an effect the other way counts as inactive or inconclusive. Also: nearly all actives have a fitted effect of over 50% in size. Potency is read from the fitted curve at half-maximal effect.",
  "data": [
    {"assay": "qHTS RealTime-Glo MT Cell Viability Assay in HepG2 cells - 16 hour (AID 1224885)", "conditions": "RealTime-Glo luminescence; series mostly up to 76.8 µM", "in_short": "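Luminescence read-out: viable HepG2 cells reduce a prosubstrate to a NanoLuc substrate, giving a signal proportional to live cell number. Reads taken at 0, 8, 16, 24, 32 and 40 h of compound exposure at 37 C.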", "values": [
      {"smiles": "O=C(Nc1ccccc1)c1cc(Cl)ccc1O", "Potency": "inactive"},
      {"smiles": "Cc1ccc(N=Nc2c(O)ccc3ccccc23)c(C)c1", "Potency": "inactive"},
      {"smiles": "C/C=C/C(=O)OCC(C)C", "Potency": "inactive"},
      {"smiles": "CC(C)(C)c1cc(CCC(=O)OCCSCCOC(=O)CCc2cc(C(C)(C)C)c(O)c(C(C)(C)C)c2)cc(C(C)(C)C)c1O", "Potency": "inactive"},
      {"smiles": "C=Cc1ccncc1", "Potency": "inactive"},
      {"smiles": "CCCCCN=C(N)N/N=C/c1c[nH]c2ccc(OC)cc12", "Potency": "7.56 µM (active)"},
      {"smiles": "O=C1CCCCCCCCCCCCCC1", "Potency": "inactive"},
      {"smiles": "CCN(CC)c1ccc(N=Nc2ccccc2)cc1", "Potency": "inactive"},
      {"smiles": "O=C1CCC/C=C\\CCCCCCCCCC1", "Potency": "inactive"},
      {"smiles": "Brc1cc(Br)cc(Br)c1", "Potency": "inactive"},
      {"smiles": "CSc1nnc(C(C)(C)C)c(=O)[nH]1", "Potency": "inactive"},
      {"smiles": "CCOC(=O)OC(=O)OCC", "Potency": "inactive"},
      {"smiles": "CCCCCCCCCC[N+](C)(CCCCCCCCCC)CCC[Si](OC)(OC)OC", "Potency": "49 µM (active)"},
      {"smiles": "c1ccc2c(c1)-c1ccc3ccc4cccc5cc-2c1c3c45", "Potency": "inactive"},
      {"smiles": "O=C(CCCCCCCCc1cccnc1)N1CCC(C=C(c2ccccc2)c2ccccc2)CC1", "Potency": "49 µM (active)"},
      {"smiles": "CCN(CC)c1ccc(C=O)c(O)c1", "Potency": "inactive"},
      {"smiles": "CC(C=O)c1ccccc1", "note": "(configuration not stated)", "Potency": "inactive"},
      {"smiles": "C=CC(=O)O[C@H]1C[C@@H]2CC[C@@]1(C)C2(C)C", "Potency": "inactive"},
      {"smiles": "CCC1(C)C(=O)N(Cl)C(=O)N1Cl", "note": "(configuration not stated)", "Potency": "inactive"},
      {"smiles": "CN[C@H]1CC[C@@H](c2ccc(Cl)c(Cl)c2)c2ccc(S(N)(=O)=O)cc21", "Potency": "43.6 µM (active)"},
      {"smiles": "CC/C=C(\\C)C=O", "Potency": "inactive"},
      {"smiles": "O=C(Nc1ccc([N+](=O)[O-])cc1)Nc1ccc([N+](=O)[O-])cc1", "note": "(tested in a mixture with another compound)", "Potency": "inactive"},
      {"smiles": "O=C(NCc1ncc(C(F)(F)F)cc1Cl)c1c(Cl)cccc1Cl", "Potency": "inactive"},
      {"smiles": "CCCCCCCCCCCCS(=O)(=O)Cl", "activity change, negative = cytotoxic": "1.02% [at 15.8 µM] (inactive)"},
      {"smiles": "Cc1cccc2c1ccc1ccccc12", "Potency": "inactive"},
      {"smiles": "CC(=O)CC(N)=O", "Potency": "inactive"},
      {"smiles": "CCc1cccc(C)c1N(C(=O)C(=O)O)C(C)COC", "note": "(configuration not stated)", "Potency": "inactive"},
      {"smiles": "CCC(=O)OC/C=C(\\C)CCC=C(C)C", "Potency": "inactive"},
      {"smiles": "CCCC(C)C=O", "note": "(configuration not stated)", "Potency": "inactive"},
      {"smiles": "C=Cc1ccc(O)c(OC)c1", "Potency": "inactive"},
      {"smiles": "CC(=O)[C@]1(O)Cc2c(O)c3c(c(O)c2[C@@H](O[C@H]2C[C@H](N)[C@H](O)[C@H](C)O2)C1)C(=O)c1ccccc1C3=O", "Potency": "12 µM (active)"},
      {"smiles": "c1ccc2cc3c4ccccc4c4ccccc4c3cc2c1", "Potency": "inactive"}
    ]},
    {"assay": "qHTS RealTime-Glo MT Cell Viability Assay in HEK293 cells - 24 hour (AID 1224886); as to activity change, negative = cytotoxicity: top concentration of the series differs between compounds", "conditions": "RealTime-Glo luminescence; series mostly up to 76.8 µM", "in_short": "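Nonlytic real-time viability readout: viable cells convert prosubstrate to NanoLuc substrate, giving luminescence proportional to live cell number. HEK293, 600 cells/well, compound added after 5 h, continuous culture at 37 C.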", "values": [
      {"smiles": "Cc1ccc(N=Nc2c(O)ccc3ccccc23)c(C)c1", "Potency": "inactive"},
      {"smiles": "C/C=C/C(=O)OCC(C)C", "Potency": "inactive"},
      {"smiles": "CN1CCN(CCCN2c3ccccc3Sc3ccc(C(F)(F)F)cc32)CC1", "Potency": "23.9 µM (active)"},
      {"smiles": "CC(C)(C)c1cc(CCC(=O)OCCSCCOC(=O)CCc2cc(C(C)(C)C)c(O)c(C(C)(C)C)c2)cc(C(C)(C)C)c1O", "Potency": "inactive"},
      {"smiles": "C=Cc1ccncc1", "Potency": "inactive"},
      {"smiles": "CCCCCN=C(N)N/N=C/c1c[nH]c2ccc(OC)cc12", "Potency": "4.77 µM (active)"},
      {"smiles": "O=C1CCCCCCCCCCCCCC1", "Potency": "inactive"},
      {"smiles": "CCN(CC)c1ccc(N=Nc2ccccc2)cc1", "Potency": "49 µM (active)"},
      {"smiles": "O=C1CCC/C=C\\CCCCCCCCCC1", "Potency": "inactive"},
      {"smiles": "Brc1cc(Br)cc(Br)c1", "Potency": "inactive"},
      {"smiles": "N#Cc1ccc(C/C(=N/NC(=O)Nc2ccc(OC(F)(F)F)cc2)c2cccc(C(F)(F)F)c2)cc1", "Potency": "inactive"},
      {"smiles": "CSc1nnc(C(C)(C)C)c(=O)[nH]1", "Potency": "inactive"},
      {"smiles": "CCOC(=O)OC(=O)OCC", "Potency": "inactive"},
      {"smiles": "CCCCCCCCCC[N+](C)(CCCCCCCCCC)CCC[Si](OC)(OC)OC", "Potency": "24.5 µM (active)"},
      {"smiles": "c1ccc2c(c1)-c1ccc3ccc4cccc5cc-2c1c3c45", "Potency": "inactive"},
      {"smiles": "O=C(CCCCCCCCc1cccnc1)N1CCC(C=C(c2ccccc2)c2ccccc2)CC1", "Potency": "21.9 µM (active)"},
      {"smiles": "CCN(CC)c1ccc(C=O)c(O)c1", "Potency": "inactive"},
      {"smiles": "COc1cc(/C=C/C(=O)CC(=O)/C=C/c2ccc(O)c(OC)c2)ccc1O", "Potency": "31.1 µM (active)"},
      {"smiles": "CC(C=O)c1ccccc1", "note": "(configuration not stated)", "Potency": "inactive"},
      {"smiles": "C=CC(=O)O[C@H]1C[C@@H]2CC[C@@]1(C)C2(C)C", "Potency": "inactive"},
      {"smiles": "CCC1(C)C(=O)N(Cl)C(=O)N1Cl", "note": "(configuration not stated)", "Potency": "inactive"},
      {"smiles": "CN[C@H]1CC[C@@H](c2ccc(Cl)c(Cl)c2)c2ccc(S(N)(=O)=O)cc21", "Potency": "21.9 µM (active)"},
      {"smiles": "CC/C=C(\\C)C=O", "Potency": "inactive"},
      {"smiles": "O=C(NCc1ncc(C(F)(F)F)cc1Cl)c1c(Cl)cccc1Cl", "Potency": "21.9 µM (active)"},
      {"smiles": "CCCCCCCCCCCCS(=O)(=O)Cl", "activity change, negative = cytotoxicity": "12.2% [at 15.8 µM] (inactive)"},
      {"smiles": "Cc1cccc2c1ccc1ccccc12", "Potency": "inactive"},
      {"smiles": "CC(=O)CC(N)=O", "Potency": "inactive"},
      {"smiles": "CCc1cccc(C)c1N(C(=O)C(=O)O)C(C)COC", "note": "(configuration not stated)", "Potency": "inactive"},
      {"smiles": "CCC(=O)OC/C=C(\\C)CCC=C(C)C", "Potency": "inactive"},
      {"smiles": "CCCC(C)C=O", "note": "(configuration not stated)", "Potency": "inactive"},
      {"smiles": "CC(O)(c1ccc(Cl)cc1)c1ccc(Cl)cc1", "Potency": "24.5 µM (active)"},
      {"smiles": "C=Cc1ccc(O)c(OC)c1", "Potency": "inactive"},
      {"smiles": "Cc1cc(Br)ccc1NC(=O)CCl", "Potency": "30.9 µM (active)"},
      {"smiles": "CC(=O)[C@]1(O)Cc2c(O)c3c(c(O)c2[C@@H](O[C@H]2C[C@H](N)[C@H](O)[C@H](C)O2)C1)C(=O)c1ccccc1C3=O", "Potency": "0.12 µM (active)"},
      {"smiles": "c1ccc2cc3c4ccccc4c4ccccc4c3cc2c1", "Potency": "inactive"}
    ]}
  ]
}
